Measurements from PubChem BioAssay (NCI).
This is part of a sample that, as a whole, favours compounds with a hit. Of some 83,000 tested, about 20% had one in any assay.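 Method: cells in 96-well plates; compound added at one concentration; 48 h incubation; percent growth measured; values under 10 scored active.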 Values without a mark were called inactive. Calls of active or inactive are those of the source.

Key:
Assay in all cases: NCI-60 one-dose screen, 48 h (100 = growth as untreated, 0 = no growth, -100 = all killed)
SK-MEL-2 melanoma = details: 10 µM unless noted
EKVX NSCLC = details: 10 µM unless noted
SN12C renal = details: 10 µM unless noted
UO-31 renal = details: 10 µM unless noted
TK-10 renal = details: 10 µM unless noted
ACHN renal = details: 10 µM unless noted
CAKI-1 renal = details: 10 µM
A498 renal = details: 10 µM unless noted
CCRF-CEM leukemia = details: 10 µM unless noted
MOLT-4 leukemia = details: 10 µM unless noted
RPMI-8226 leukemia = details: 10 µM unless noted
OVCAR-8 ovarian = details: 10 µM unless noted
OVCAR-5 ovarian = details: 10 µM unless noted
OVCAR-4 ovarian = details: 10 µM unless noted
SK-OV-3 ovarian = details: 10 µM unless noted
IGROV1 ovarian = details: 10 µM unless noted
HS 578T breast = details: 10 µM unless noted
NCI/ADR-RES ovarian = details: 10 µM unless noted
SR leukemia = details: 10 µM unless noted
OVCAR-3 ovarian = details: 10 µM unless noted

SMILES: COc1ccc2c(c1)oc1c3[nH]c4ccccc4c3c3c(c21)C(=O)N(O)C3=O
- growth (SK-MEL-2 melanoma): 70.8%
- growth (EKVX NSCLC): 92.5%
- growth (SN12C renal): 40.5%
- growth (UO-31 renal): 22.4%
- growth (TK-10 renal): 119%
- growth (ACHN renal): 11.5%
- growth (CAKI-1 renal): 19.6%
- growth (A498 renal): -1.48% (active)
- growth (CCRF-CEM leukemia): 6.73% (active)
- growth (MOLT-4 leukemia): -2.02% (active)
- growth (RPMI-8226 leukemia): 28%
- growth (OVCAR-8 ovarian): 48.4%
- growth (OVCAR-5 ovarian): 110%
- growth (OVCAR-4 ovarian): 77.9%
- growth (SK-OV-3 ovarian): 39.1%
- growth (IGROV1 ovarian): 41.2%
- growth (HS 578T breast): 77.9%
- growth (NCI/ADR-RES ovarian): 59.6%

SMILES: CC(=O)Nc1nc2c(s1)C1=CC[C@H]3[C@@H]4CC[C@H](C(C)=O)[C@@]4(C)CC[C@@H]3[C@@]1(C)CC2
- growth (SK-MEL-2 melanoma): 56.2%
- growth (EKVX NSCLC): 68.7%
- growth (SN12C renal): 86.4%
- growth (UO-31 renal): 65.4%
- growth (TK-10 renal): 124%
- growth (ACHN renal): 77.6%
- growth (CAKI-1 renal): 80.3%
- growth (A498 renal): 74.5%
- growth (CCRF-CEM leukemia): 49%
- growth (MOLT-4 leukemia): 1.44% (active)
- growth (SR leukemia): 59.4%
- growth (OVCAR-8 ovarian): 78.6%
- growth (OVCAR-5 ovarian): 80.6%
- growth (OVCAR-4 ovarian): 80.5%
- growth (SK-OV-3 ovarian): 59.9%
- growth (IGROV1 ovarian): 99.1%
- growth (HS 578T breast): 33.8%
- growth (NCI/ADR-RES ovarian): 81.6%

SMILES: CC1COc2c(N3CCN(C)CC3)c(F)cc3c(=O)c(C(=O)N/N=C/c4cc[nH]c4)cn1c23 (configuration not stated)
- growth (SK-MEL-2 melanoma): 83.5%
- growth (EKVX NSCLC): 33.3%
- growth (SN12C renal): 49.3%
- growth (UO-31 renal): 54%
- growth (TK-10 renal): 87.8%
- growth (ACHN renal): 43.8%
- growth (CAKI-1 renal): 47.6%
- growth (A498 renal): 40.6%
- growth (CCRF-CEM leukemia): -35.9% (active)
- growth (MOLT-4 leukemia): 9.4% (active)
- growth (RPMI-8226 leukemia): 45.3%
- growth (OVCAR-8 ovarian): 19.4%
- growth (OVCAR-5 ovarian): 77.8%
- growth (OVCAR-4 ovarian): 44.6%
- growth (SK-OV-3 ovarian): 61.6%
- growth (IGROV1 ovarian): 26.6%
- growth (HS 578T breast): 67.5%
- growth (NCI/ADR-RES ovarian): 94.2%

SMILES: Cc1ccc(-c2nnc3sc(C4=Cc5ccccc5OC=C4)nn23)cc1
- growth (SK-MEL-2 melanoma): 104%
- growth (EKVX NSCLC): 99.4%
- growth (SN12C renal): 97.3%
- growth (UO-31 renal): 87.3%
- growth (TK-10 renal): 89.1%
- growth (ACHN renal): 105%
- growth (CAKI-1 renal): 79.6%
- growth (A498 renal): 61.6%
- growth (CCRF-CEM leukemia): 105%
- growth (MOLT-4 leukemia): 82.8%
- growth (RPMI-8226 leukemia): 101%
- growth (OVCAR-8 ovarian): 89.8%
- growth (OVCAR-5 ovarian): 98%
- growth (OVCAR-4 ovarian): 99.2%
- growth (SK-OV-3 ovarian): 118%
- growth (IGROV1 ovarian): 109%
- growth (HS 578T breast): 112%
- growth (NCI/ADR-RES ovarian): 98.2%

SMILES: O=[N+]([O-])c1ccc(-c2nnc(SCc3ccc(O)c4ncccc34)o2)cc1
- growth (SK-MEL-2 melanoma): 25%
- growth (EKVX NSCLC): 27.3%
- growth (SN12C renal): 17.1%
- growth (UO-31 renal): 7.09% (active)
- growth (TK-10 renal): 29.2%
- growth (ACHN renal): 12.6%
- growth (CAKI-1 renal): 22.9%
- growth (A498 renal): 27.7%
- growth (CCRF-CEM leukemia): 19.2%
- growth (MOLT-4 leukemia): 25.1%
- growth (RPMI-8226 leukemia): 15%
- growth (OVCAR-8 ovarian): 22%
- growth (OVCAR-5 ovarian): 49%
- growth (OVCAR-4 ovarian): 17.3%
- growth (SK-OV-3 ovarian): 11.1%
- growth (IGROV1 ovarian): 31.7%
- growth (OVCAR-3 ovarian): 8.31% (active)
- growth (HS 578T breast): 2.14% (active)
- growth (NCI/ADR-RES ovarian): 25.3%

SMILES: COc1ccc(C2CC(c3ccc(Nc4nc(NCCO)nc(Nc5ccc(Cl)cc5)n4)cc3)=Nc3c(N)nc(N)nc3N2)cc1 (configuration not stated)
- growth (SK-MEL-2 melanoma): 89.5%
- growth (EKVX NSCLC): 107%
- growth (SN12C renal): 85.1%
- growth (UO-31 renal): 56.2%
- growth (TK-10 renal): 107%
- growth (ACHN renal): 90.1%
- growth (CAKI-1 renal): 61.1%
- growth (A498 renal): 42.7%
- growth (CCRF-CEM leukemia): -17.9% (active)
- growth (MOLT-4 leukemia): 3.14% (active)
- growth (RPMI-8226 leukemia): -4.52% (active)
- growth (OVCAR-8 ovarian): 40%
- growth (OVCAR-5 ovarian): 121%
- growth (OVCAR-4 ovarian): 66.9%
- growth (SK-OV-3 ovarian): 112%
- growth (IGROV1 ovarian): 74%
- growth (HS 578T breast): 94.9%
- growth (NCI/ADR-RES ovarian): 76%

SMILES: CN(c1ccc(Cl)cc1)S(=O)(=O)c1ccc(-c2cnc(C3CC3)o2)cc1
- growth (SK-MEL-2 melanoma): 63.7%
- growth (EKVX NSCLC): 47%
- growth (SN12C renal): 29.8%
- growth (UO-31 renal): 47.3%
- growth (TK-10 renal): 75.8%
- growth (ACHN renal): 33.6%
- growth (CAKI-1 renal): 5.6% (active)
- growth (A498 renal): 12.8%
- growth (CCRF-CEM leukemia): 17.1%
- growth (MOLT-4 leukemia): 16.8%
- growth (SR leukemia): 8.67% (active)
- growth (OVCAR-8 ovarian): 30.7%
- growth (OVCAR-5 ovarian): 38.3%
- growth (OVCAR-4 ovarian): 54.7%
- growth (SK-OV-3 ovarian): 84.1%
- growth (IGROV1 ovarian): 28.8%
- growth (OVCAR-3 ovarian): 9.18% (active)
- growth (HS 578T breast): 49.3%
- growth (NCI/ADR-RES ovarian): 13.6%

SMILES: O=C(/C=C/c1cccc(O)c1)c1ccc(O)cc1
- growth (SK-MEL-2 melanoma): 107%
- growth (EKVX NSCLC): 98.4%
- growth (SN12C renal): 65.6%
- growth (UO-31 renal): 72.6%
- growth (TK-10 renal): 98.3%
- growth (ACHN renal): 75.1%
- growth (CAKI-1 renal): 65.3%
- growth (A498 renal): 114%
- growth (CCRF-CEM leukemia): 37%
- growth (MOLT-4 leukemia): 91.7%
- growth (RPMI-8226 leukemia): 18.7%
- growth (OVCAR-8 ovarian): 83.7%
- growth (OVCAR-5 ovarian): 91.4%
- growth (OVCAR-4 ovarian): 96.2%
- growth (SK-OV-3 ovarian): 112%
- growth (IGROV1 ovarian): 80.2%
- growth (OVCAR-3 ovarian): 14.3%
- growth (HS 578T breast): 101%
- growth (NCI/ADR-RES ovarian): 71.4%
